Test results as given in PubChem BioAssay AID485313 (National Center for Advancing Translational Sciences (NCATS), 2010).
Out of some 320,000 compounds screened, about 7,600 (2.4%) were called active. Where a call stands in place of a potency, no number is given. Roughly 3% stayed inconclusive and do not appear here. Calls come from the whole dose curve; as a rule, active = well fitted activation curve with a large enough effect; inconclusive = small, poorly fitted or top-dose-only effect; inactive = no such curve, though single readings can be large or run the other way. The full list was thinned out, with actives kept by preference.

Experiment: qHTS Assay for NPC1 Promoter Activators; note: nearly all actives have a fitted effect of over 60% in size
Conditions: Huh7 NPC1 promoter luciferase reporter, 24 h; series mostly up to 9.22 µM
Text: NIH Chemical Genomics Center [NCGC] NIH Molecular Libraries Probe Production centers Network [MLPCN] MLPCN Grant: MH089375-01A1 Assay Submitter (PI): Yiannis A. Ioannou NCGC Assay Overview: Niemann Pick Type C (NPC) is a rare neurodegenerative lipidosis that is characterized by lipid storage in the endosomal/lysosomal system. Treatment modalities for this devastating disease are currently non-existent due to the severe obstacles associated with accessing the central nervous system with proteins or genes. The majority of mutations causing NPC disease are missense mutations that are distributed throughout the length of the NPC1 protein, with the most prevalent being the I1061T allele. Although NPC1 mutant proteins may be functional, they are typically trapped in the ER due to misfolding. […] We have developed and optimized a cell based luciferase reporter assay in 1536 well format for the identification of up-regulators of the mutant NPC1 promoter.
The NPC1 promoter is cloned in front of the luciferase reporter gene, therefore NPC promoter activation results in luciferase expression. Frozen stock of the NPC1 promoter transfected Huh7 cells were obtained from the laboratory of Dr. Yiannis Ioannou (The Mount Sinai School of Medicine, New York, NY). Cells were propagated and maintained at NCGC in medium containing RPMI-1640 supplemented with 10% FBS, 2mM L-glutamine, and 50ug/ml penicillin/streptomycin. Cells were harvested in and plated for assays in OP-MEM I reduced-serum medium supplemented with 10% FBS. The Amplite luciferase reporter gene assay kit was purchased from ABD Bioquest and prepared/stored according to manufacturers recommendations. qHTS Assay Setup: 1.#Dispensed 5ul of Huh7 cells stably expressing NPC1-luciferase at a density of 1500 cells per well 1536-well plates. 2.#Incubate cells at 37C, 5% CO2, and 95% humidity for 2 hours. 3.#Transferred 23nl per well of compound in DMSO solution. 4.#Incubated at 37C, 5% CO2, and 95% humidity for 24 hours. 5.#Dispensed 3ul per well of Amplite reagent(ABD Bioquest) per well. 6.#Incubate at ambient for 10 minutes. 7.#Read using the luminescence protocol on the ViewLux plate reader (Perkin Elmer).
Potency is the fitted concentration of half-maximal effect.

SMILES	Potency
COc1ccc(/C=N/OCc2ccccc2C#N)c(OC)c1	3.98 µM (active)
CC(C)n1c(=O)[nH]c2cc(C(=O)Nc3ccccc3)ccc21	inactive
CCCCNC(=O)OC(C)CNC(=O)OC (configuration not stated)	inactive
COc1ccc(C(=O)Nc2ccc(F)cc2F)cc1	3.16 µM (active)
CN(C)c1nnnn1-c1ccc(Cl)cc1	inactive
Cc1cccc(-c2oc3ccc(-c4ccc5c(c4)OCO5)cc3c2C#Cc2cncn2C)c1	inactive
O=C(COC(=O)C1CC2CCCC(C1)C2=O)NC(=O)c1ccccc1 (configuration not stated)	inactive
CN(CCOc1ccccc1)C(=O)c1cc(-c2ccco2)nc2ccccc12	inactive
Cc1cc(C)cc(OCC(=O)OCC(=O)NC2CCCC2)c1	inactive
O=C(c1cnn2ccccc12)N1CCc2ccccc21	3.16 µM (active)
O=C(NCc1cccc(Cl)c1)C1=CC=CN2CCS(=O)(=O)N=C12	inactive
CCOc1ccc2nc(N(CCN(C)C)C(=O)c3ccc4ccccc4c3)sc2c1	inactive
Cc1ccc(CNC(=O)CC(NC(=O)c2ccccc2)c2ccccc2)cc1 (configuration not stated)	inactive
NC(=O)c1ccsc1NC(=O)COC(=O)COc1ccc(C=O)cc1	inactive
Cc1ccc(-c2nc(-c3ccncc3)no2)c(C)c1	3.16 µM (active)
COc1cccc(-c2nnc(SCCOc3ccc4c(C)cc(=O)oc4c3)o2)c1	inactive
CN1CCC(N(C)S(=O)(=O)c2ccc(NC(=O)c3cccc(C#N)c3)cc2)CC1	inactive
O=C(Nc1ccc(Cl)cn1)c1ccc2c(c1)OCCO2	0.501 µM (active)
CC1CCCC(NC(=O)c2cc(-c3ccncc3)nc3ccccc23)C1C (configuration not stated)	inactive
CCCCSc1nnc(-c2ccc(C)cc2)o1	0.794 µM (active)
CCOC(=O)c1cc(C(C)C)sc1NC(=O)COC(=O)c1nccnc1N	inactive
Cc1cccc(NC(=O)CN2CCN(C(=O)C3CCN(C(=O)/C=C/c4ccccc4)CC3)CC2)c1C	inactive
Cc1cccc(NS(=O)(=O)c2cccc(C(=O)NNC(=O)c3ccccc3O)c2)c1	inactive

SMILES	Potency
Cc1ccc(C(=O)OCC(=O)NCc2cc(C)c(O)c(C)c2)cc1S(=O)(=O)N1CCCCC1	inactive
O=C(CSc1nc2ccccc2c(=O)n1CCCO)NC1CC1	inactive
COc1ccc2[nH]c(C(=O)Nc3ccccc3Cl)cc2c1	inactive
O=C(NCCc1ccc(F)cc1)c1ccc2nccnc2c1	1.78 µM (active)
Cc1ccc(SCCC(=O)NC(C(C)C)C(C)C)cc1	inactive
CCc1ccc(NC2Nc3cc(C)nn3S2)cc1 (configuration not stated)	2.82 µM (active)
Cc1ccc(NC(=O)CCNC(=O)c2ccc([N+](=O)[O-])cc2)cc1S(=O)(=O)N1CCOCC1	inactive
CCOc1ccc(NC(=O)COC(=O)C2CCC(=O)N2)c([N+](=O)[O-])c1 (configuration not stated)	inactive
O=C(NC1CCCCCC1)C1CCN(C(=O)c2ccc(Cl)cc2)CC1	inactive
N#Cc1ccccc1NC(=O)c1cccc(COc2ccc(Cl)cc2Cl)c1	0.316 µM (active)
O=C(/C=C/c1ccc2c(c1)OCO2)NCc1ccc(F)cc1	inactive
O=C(/C=C\c1ccc2c(c1)OCO2)NC1(C(=O)Nc2ccc3c(c2)OCCO3)CCCCC1	inactive
Cc1ccsc1C(=O)N/N=C/c1ccc([N+](=O)[O-])cc1	3.98 µM (active)
CC(=O)NC12CC3CC(C1)CC(C(=O)N1CCN(S(=O)(=O)c4cccs4)CC1)(C3)C2	inactive
CC(NC(=O)CSc1nc2c(cc1C#N)CN(C)CC2)c1ccccc1 (configuration not stated)	inactive
Clc1ccc(-n2nnnc2-c2cnc(-c3ccccn3)nc2-c2cccs2)cc1	inactive
Cc1cccc(-n2cnc(C(=O)NNC(=S)Nc3ccccc3)c2)n1	inactive
O=[N+]([O-])c1ccc2nc(-c3ccccn3)[nH]c2c1	1.58 µM (active)
Cc1cccc(NC(=O)Nc2ccc(OCc3ccccc3)cc2)n1	inactive
Cc1ccc(-c2csc(NC3OC(=O)c4ccccc43)n2)cc1 (configuration not stated)	inactive
CC(C)Cc1nnc(NC(=O)CCNC(=O)c2ccccc2Cl)s1	inactive
CCN(c1ccccc1)S(=O)(=O)c1cccc(C(=O)NCc2ccccc2CN2CCOCC2)c1	inactive
CC(C)CCN1CCC(C)(NC(=O)c2ccccc2)C1=O (configuration not stated)	inactive

SMILES	Potency
Cc1ccc(-n2nc(C)c(C(=O)O)c2-n2cccc2)cc1	inactive
CN(CC(=O)NCCc1ccc(F)cc1)CC(=O)Nc1ccc(F)c(F)c1F	inactive
Cc1ccc(S(=O)(=O)N(C)CC(=O)NCC(c2ccc(F)cc2)N2CCOCC2)cc1 (configuration not stated)	inactive
Cc1ccc(NC(=O)c2csc3c2CCCC3)cc1	2.82 µM (active)
C/C(=N\Nc1ccc(S(N)(=O)=O)cc1[N+](=O)[O-])c1cccs1	inactive
Cc1nnc(NC(=O)/C=C/c2ccco2)s1	2.51 µM (active)
COc1cc(C(=O)OCc2ccc([N+](=O)[O-])cc2)cc(OC)c1OC	inactive
c1ccc(-n2ncc3c(N4CCCC4)ncnc32)cc1	2.51 µM (active)
NC(=O)Cc1ccc2c(c1)[nH]c1ccccc12	inactive
COc1ccc(-n2c(-c3ccc(OC)c(OC)c3)n[nH]c2=S)cc1	inactive
O=C(Nc1cccc2cccnc12)c1cccc(Cl)c1	inactive
Cc1noc(NS(=O)(=O)c2ccc(N/C=C/C(=O)c3ccccc3)cc2)c1C	inactive
CC(C)Cc1cc(C(=O)NCCc2ccccc2)no1	2.82 µM (active)
O=C(Cn1nnc(-c2ccccc2)n1)NC(=O)NC1CCCC1	inactive
O=C(Nc1ccccc1)c1nnsc1S(=O)(=O)c1ccc(Cl)cc1	inactive
CC(=O)Nc1ccc(SC[C@H](Cc2ccccc2)N2CC[C@@H](C)CCC2=O)cc1	inactive
CN1CCN(c2ccc(NC(=O)c3ccccc3)cc2)CC1	2.51 µM (active)
O=C(Nc1nnc(C2CC2)s1)c1cc(Cl)sc1Cl	inactive
CC(C)CNS(=O)(=O)c1ccc(C(=O)Nc2ccc3c(c2)OCO3)cc1	inactive
CCCCN1C(=O)C(=O)N(CC(=O)Nc2cccc(C(C)=O)c2)C1=O	inactive
COc1ccc(NC(=O)CC2SC(N3CCCCC3)=NC2=O)cc1OC (configuration not stated)	inactive
